97 compounds from PubChem BioAssay AID1903 (Southern Research Specialized Biocontainment Screening …, 2009) can be followed below.

Several values for one entry are separate records, joined by “and”; a condition that tells them apart may be missing. Equal values may be shown once. The campaign covered roughly 310,000 compounds. About 1,200 (0.39%) were called active. The rule behind the calls is not given here. The list is a sample of the results. Potency and affinity values are given separately.

Usually inhibition stands for the change of the read-out against control, counted positive when it falls.

In the assay the target is Large T antigen (Simian virus 40) (UniProt P03070). Put plainly: TAg ATPase/helicase activity blockers – biochemical (AID 1903). The note with it: SV40 large T antigen ATPase/helicase inhibition assay; at 20 µM; stronger effect = higher value.
Large T antigen (Simian virus 40), sequence (P03070 whole entry, looked up): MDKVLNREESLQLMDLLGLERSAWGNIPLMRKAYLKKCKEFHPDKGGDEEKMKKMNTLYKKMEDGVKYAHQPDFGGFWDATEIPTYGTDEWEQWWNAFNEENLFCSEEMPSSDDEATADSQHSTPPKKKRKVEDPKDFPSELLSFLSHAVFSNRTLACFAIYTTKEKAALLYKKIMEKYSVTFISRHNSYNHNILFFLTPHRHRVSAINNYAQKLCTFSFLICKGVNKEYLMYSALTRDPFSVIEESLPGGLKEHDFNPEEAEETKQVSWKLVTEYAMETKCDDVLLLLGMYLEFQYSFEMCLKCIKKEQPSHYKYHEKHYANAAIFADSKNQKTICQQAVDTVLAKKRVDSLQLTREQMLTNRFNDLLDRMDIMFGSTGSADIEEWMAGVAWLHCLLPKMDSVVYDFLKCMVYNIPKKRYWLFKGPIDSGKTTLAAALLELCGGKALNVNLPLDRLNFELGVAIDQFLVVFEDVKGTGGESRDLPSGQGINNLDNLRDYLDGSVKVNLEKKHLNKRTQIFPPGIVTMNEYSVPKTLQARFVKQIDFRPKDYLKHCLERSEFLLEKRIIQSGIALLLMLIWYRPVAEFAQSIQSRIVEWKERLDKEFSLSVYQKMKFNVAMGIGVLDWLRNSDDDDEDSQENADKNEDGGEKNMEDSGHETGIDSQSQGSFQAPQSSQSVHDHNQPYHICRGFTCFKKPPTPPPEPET
In the case of `O=C(COC(=O)COc1ccccc1[N+](=O)[O-])Nc1ccc(S(=O)(=O)N2CCCCC2)cc1`, the inhibition is 9.97% (inactive).

For the compound `CC(=O)Nc1ccc(NC(=O)CSc2nnc(NC(=O)c3cccc(F)c3)s2)cc1`, the inhibition was 7.35% (inactive).

`COc1ccc(CC2(CO)COc3ccccc3C2=O)cc1` (configuration not stated): the inhibition is 18% (inactive).

For the compound `CCn1c(SCC(=O)Nc2cc(OC)ccc2OC)nnc1C1CCCCC1`, the inhibition was 5.72% (inactive).

As for `CN(C)C(=O)COC(=O)c1cc(Cl)cc(Cl)c1N`, the inhibition was 7.1% (inactive).

Regarding `CCOC(=O)C1=C(CCc2ccccc2)NC(=O)NC1c1ccc(C#N)cc1` (configuration not stated), the inhibition is 13.1% (inactive).

On to `O=C1C(Cl)=C(N2CCOCC2)C(=O)N1c1ccccc1F`, for which the inhibition is 11.2% (inactive).

For `O=C(Nc1ccc(N2CCOCC2)cc1)C1CCN(S(=O)(=O)c2ccccc2F)CC1`, the inhibition is 13.6% (inactive).

On to `O=C1C(Cc2ccccc2)Nc2ncnc(N3CCOCC3)c2N1Cc1ccc(Cl)cc1` (configuration not stated), for which the inhibition is 9.83% (inactive).

Turning to `Cn1c(=Nc2ccccc2)sc2ccccc21`, the inhibition was -5.34% (inactive).

Turning to `COc1ccc(N=c2sc3ccccc3n2C)cc1`, the inhibition was 7.43% (inactive).

On to `CC1CCCCN1c1ncnc2ccccc12` (configuration not stated), for which the inhibition is 0.555% (inactive).

For `CC(C)OC(=O)Cc1nc2sc(-c3ccccc3)cc2c(=O)[nH]1`, the inhibition was 6.88% (inactive).

`CN(C)Cc1ccccc1Sc1ccc(Br)cc1`: the inhibition was 9.88% (inactive).

Take `CCN(CC)Cc1ccccc1Sc1ccccc1`: the inhibition was 16.5% (inactive).

In the case of `CNCc1ccccc1Sc1cccc(O)c1`, the inhibition is 25.7% (inactive).

As to `CNCc1ccccc1Sc1ccc(O)c(O)c1`, the inhibition was -1% (inactive).

`CCC(C)C(NC(=O)c1ccc(Cl)cc1)C(=O)Nc1cccnc1` (configuration not stated): the inhibition was -3.25% (inactive).

Consider `CCOC(=O)c1c(NC(=O)CSc2nnnn2C)sc(CC)c1C`, for which the inhibition is 4.57% (inactive).

Turning to `O=C(N/C(=C/c1cccs1)C(=O)N1CCOCC1)c1ccccc1`, the inhibition is 6.38% (inactive).

Take `Cc1ccc(Nc2nc(N3CCOCC3)c3ccccc3n2)cc1`: the inhibition was 6.59% (inactive).

For `CN1CCN(c2nc(-c3ccccc3O)nc3ccccc23)CC1`, the inhibition was 3.42% (inactive).

Turning to `COc1ccc(Nc2nc(N3CCCC3)c3ccccc3n2)cc1`, the inhibition is 17.3% (inactive).

On to `COc1ccc(Nc2nc(N3CCCCC3)c3ccccc3n2)cc1`, for which the inhibition is 8.24% (inactive).

With `COc1ccc(OC)c(NC(=O)CSc2ccc(-c3ccco3)nn2)c1`, the inhibition is 11.7% (inactive).

`CC(C)(C)OC(=O)[C@H](Cc1ccccc1)NC(=O)c1nc[nH]c1C(=O)N1CCN(c2ccccc2)CC1`: the inhibition is 10.9% (inactive).

Regarding `Cc1cc(C(=O)NNC(=S)NCc2ccco2)n(C)n1`, the inhibition is -6.03% (inactive).

Turning to `CCC(=O)OCCNc1cc(Sc2nc3ccccc3s2)c2nonc2c1[N+](=O)[O-]`, the inhibition was 10.9% (inactive).

In the case of `CC(=O)OCCCNc1cc(Sc2nc3ccccc3s2)c2nonc2c1[N+](=O)[O-]`, the inhibition is 22% (inactive).

For the compound `CC(C)C(=O)N1CCC(Cc2ccccc2)CC1`, the inhibition is 12.3% (inactive).

`O=C1C=CC(=O)N1c1ccc(I)cc1Cl`: the inhibition is 8.61% (inactive).

As for `COc1cc(Cl)c(S(=O)(=O)N2CCCC2)cc1Cl`, the inhibition was 17.9% (inactive).

For `CNC(=O)COC(=O)c1nc(-n2nc(C)cc2C)ccc1Cl`, the inhibition was 1.24% (inactive).

Consider `COc1ccc(C(=O)Nc2nccs2)cc1`, for which the inhibition is 4.19% (inactive).

On to `O=c1[nH]c(/C=C\c2ccc(O)c(Cl)c2)nc(O)c1[N+](=O)[O-]`, for which the inhibition is 22.7% (inactive).

For the compound `COc1ccc(/C=C\c2nc(O)c([N+](=O)[O-])c(=O)[nH]2)cc1O`, the inhibition was 5.95% (inactive).

For the compound `Cc1csc(Sc2ccc(S(=O)(=O)N3CCCC3)cn2)n1`, the inhibition was 10.9% (inactive).

In the case of `O=C(O)c1cc(-c2cccs2)nc2ccc(Br)cc12`, the inhibition was 15.7% (inactive).

In the case of `NC(=O)c1nsc(C(=O)N(c2ccc(F)cc2)C(C(=O)NCC2CCCO2)c2ccc3ncccc3c2)c1N` (configuration not stated), the inhibition is -0.08% (inactive).

Take `O=C(NC1CCSc2ccccc21)c1ccc(Cl)c(S(=O)(=O)N2CCOCC2)c1` (configuration not stated): the inhibition is 9.03% (inactive).

With `NS(=O)(=O)c1cccc(C(=O)NC2CCSc3ccccc32)c1` (configuration not stated), the inhibition is -2.32% (inactive).

On to `COC(=O)C1=C(C)NC(=S)N(C(C)=O)C1c1ccc(OC)c(OC)c1` (configuration not stated), for which the inhibition is 9.87% (inactive).

For the compound `COC(=O)Cc1c(C)c2ccc(OCC(=O)c3ccc(OC)c(OC)c3)cc2oc1=O`, the inhibition was 14.4% (inactive).

As for `Cc1csc(NC(=O)CS(=O)(=O)Cc2ccccc2)n1`, the inhibition was 0.95% (inactive).

Regarding `COc1cccc(NC(=O)c2cc([N+](=O)[O-])ccc2NC(=O)CNCC2CCCO2)c1` (configuration not stated), the inhibition was 3.88% (inactive).

With `Cn1c(SCC(=O)c2ccc(O)c(O)c2)nnc1-c1ccccc1`, the inhibition is 27.2% (inactive).

Regarding `O=C(CSc1nc2ccccc2n1CCc1ccccc1)NC1CC1`, the inhibition is 5.51% (inactive).

On to `Cc1cc(SCC(=O)c2ccc(O)c(O)c2)nc2ccccc12`, for which the inhibition is 35.4% (inactive).

On to `Cc1cc(SCC(=O)c2ccc(O)c(O)c2)n2nc(C)c(-c3ccccc3)c2n1`, for which the inhibition was 31.3% (inactive).

As for `O=C(CSc1nc2ccccc2n1CCc1ccccc1)N1CCOCC1`, the inhibition is 11.6% (inactive).

For `Cc1cc(C)nc(SCC(=O)c2ccc(O)c(O)c2)n1`, the inhibition is 35.3% (inactive).

`Cc1cc(-c2nnc(CCC(=O)N(C)C(C)c3cccs3)o2)no1` (configuration not stated): the inhibition is 22% (inactive).

Take `CCC(C)N(C(=O)COC(=O)COc1c(C)cc(C)cc1C)C1CCS(=O)(=O)C1` (configuration not stated): the inhibition is 7.34% (inactive).

With `COCC1CCN(C(=O)c2ccc3oc(Cc4ccc(Cl)cc4)nc3c2)C1` (configuration not stated), the inhibition is 11.1% (inactive).

As for `Cc1sc2ncnc(Sc3ccccc3C(=O)Nc3ccc(C#N)cc3)c2c1C`, the inhibition was 9.82% (inactive).

Consider `Cc1nn(-c2ccccc2)c(Cl)c1/C=N\NC(=O)c1cncc(Br)c1`, for which the inhibition is 22% (inactive).

Consider `CC(=O)c1ccc(N2C(=O)NC3(CCCCC3)C2=O)cc1`, for which the inhibition is 3.35% (inactive).

With `COc1cccc(-c2nc(CS(=O)(=O)CC(=O)Nc3cc(C)ccc3C)c(C)o2)c1`, the inhibition was 15.6% (inactive) and 1.41% (inactive).

`CCN(CC)S(=O)(=O)c1ccc(N/N=C/c2cccnc2)nc1`: the inhibition is 9.01% (inactive).

On to `CCN(CC)S(=O)(=O)c1ccc(N/N=C/c2ccc(O)cc2O)nc1`, for which the inhibition is 21.6% (inactive).

With `Cc1nc(Cl)cc(N/N=C/c2ccc(O)cc2O)n1`, the inhibition is 24.5% (inactive).

Consider `COc1cccc(/C=N/Nc2cc(Cl)nc(C)n2)c1O`, for which the inhibition was 21% (inactive).

With `Cc1cc(N/N=C/c2ccc(O)cc2)nc(NS(=O)(=O)c2ccccc2)n1`, the inhibition is 10.1% (inactive).

For the compound `COc1ccc(/C=N/Nc2cc(C)nc(NS(=O)(=O)c3ccc(C)cc3)n2)cc1`, the inhibition was 11.9% (inactive).

`COc1ccccc1C(=O)N/C(=C/c1cccc([N+](=O)[O-])c1)C(=O)Nc1cccc(C(=O)O)c1`: the inhibition is -0.39% (inactive).

`O=C(O)CN1C(=O)c2ccc(Oc3ccc([N+](=O)[O-])cc3)cc2C1=O`: the inhibition was 7.08% (inactive).

As to `CCOCCCn1c(SCC(=O)Nc2ccc3[nH]c(=O)[nH]c3c2)nc2ccccc2c1=O`, the inhibition is 10.2% (inactive).

`O=C(Cc1c(Cl)cccc1Cl)N/N=C/c1cccnc1`: the inhibition is 17.8% (inactive).

Regarding `COc1cc(C(=O)CSc2nnc(-c3ccc(O)cc3)n2CC2CCCO2)ccc1NC(C)=O` (configuration not stated), the inhibition is 4.93% (inactive).

Regarding `COc1ccc(CCN2C(=O)NC(NS(=O)(=O)c3ccc(Cl)cc3)(C(F)(F)F)C2=O)cc1OC` (configuration not stated), the inhibition is 12.9% (inactive).

Regarding `O=C(COC(=O)C1COc2ccccc2O1)Nc1cccc(S(=O)(=O)N2CCCCC2)c1` (configuration not stated), the inhibition was 11.3% (inactive).

On to `CN(c1ccc(C(=O)Nc2ccc3c(c2)OCO3)cc1)S(C)(=O)=O`, for which the inhibition was 14.1% (inactive).

As for `Cc1c(CC(=O)N2CCN(C(=O)C3COc4ccccc4O3)CC2)c(=O)oc2c(C)c(O)ccc12` (configuration not stated), the inhibition was 24.4% (inactive).

As to `COc1ccc2c(C)c(CC(=O)N3CCN(C(=O)C4COc5ccccc5O4)CC3)c(=O)oc2c1C` (configuration not stated), the inhibition is 12% (inactive).

As to `Cc1cccn2c(=O)c3cc(C(=O)NC4CCCCC4)c(=N)n(Cc4ccccc4)c3nc12`, the inhibition was 5.16% (inactive).

Consider `Cc1nc2sc3c(c2c2nc(-c4ccco4)nn12)CCCC3`, for which the inhibition is 14.8% (inactive).

As for `Cc1nc2sc3c(c2c(=O)o1)CCC3`, the inhibition is 9.19% (inactive).

As to `COc1ccc(C(=O)NCC(=O)OCc2ccccc2F)cc1`, the inhibition was 6.15% (inactive).

As to `O=C(COc1ccc(S(=O)(=O)N2CCOCC2)cc1)NCCCn1ccnc1`, the inhibition is 7.23% (inactive).

Take `COc1cccc(CNS(=O)(=O)c2c(C(=O)N3CCCCCC3)c(C)n(C)c2C)c1`: the inhibition is 2.83% (inactive).

In the case of `CC(C)CN(CC(C)C)C(=O)CN1C(=O)NC2(CCc3ccccc3C2)C1=O` (configuration not stated), the inhibition is 23.5% (inactive).

For the compound `N#Cc1c(N)sc(=S)c2c1CCCC2`, the inhibition was 29.3% (inactive).

As for `N#Cc1c(N)sc2c1CCCCCC2`, the inhibition is 32% (inactive).

Consider `Cn1c(CNC(=O)c2ccc3c(c2)OCO3)nnc1SCC(=O)Nc1ccccc1Cl`, for which the inhibition is 10.7% (inactive).

For the compound `Nc1ccc(OCCc2ccccc2)cc1`, the inhibition is 30.9% (inactive).

With `COc1ccc(Cc2c(N)nc(N)nc2N)cc1`, the inhibition was -2.12% (inactive).

Take `CC(C)C1N=C2c3ccccc3N=C(SCC(=O)NCCc3ccc(S(N)(=O)=O)cc3)N2C1=O` (configuration not stated): the inhibition is 1% (inactive).

As for `CC(C)C1N=C2c3ccccc3N=C(SCC#N)N2C1=O` (configuration not stated), the inhibition was 6.69% (inactive).

Consider `Cc1ccc(-c2nnc(SCC(=O)N3c4ccccc4NC(=O)C3(C)C)n2N)cc1`, for which the inhibition is 4.15% (inactive).

For `O=Cc1ccc(O)c(O)c1`, the inhibition was 34.4% (inactive).

Regarding `Cc1ccc(/C=C/C(=O)c2ccccc2O)cc1`, the inhibition is 11.7% (inactive).

Turning to `CCOc1ccc(/C=C\C(C)=N\O)cc1`, the inhibition was 29.6% (inactive).

For the compound `COc1cc(/C=C/C(=O)O)ccc1O`, the inhibition is 24.2% (inactive).

Take `Nc1cccc(/C=C/C(=O)O)c1`: the inhibition is 15.7% (inactive).

On to `CC(/C=C/c1ccccc1)=N/O`, for which the inhibition is 10.9% (inactive).

As to `COc1cc(/C=C/c2ccc(O)cc2)cc(OC)c1`, the inhibition is 11.3% (inactive) and 1.99% (inactive).

Turning to `O=C(/C=C/c1ccc(O)c(O)c1)NC(=O)c1ccccc1O`, the inhibition is 6.12% (inactive).
